Results as given in the supplement of paper PMC10723795.
± gives the standard deviation of the averaged measurements.

System: CHON-002
Experiment: nucleolar normality score relative to DMSO (fraction of DMSO control); RPE1 is a non-cancer human cell line; higher = more normal nucleoli (less nucleolar stress)
Method: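 Selected screen hits were validated in hTERT lines (BJ5TA, CHON-002, RPE1) and cancer lines (DLD1, HCT116). Cells were immunostained for nucleolin and UBF and the nucleolar normality score was measured per field of view, with 4 fields per drug. Scores are normalized to each cell line's own DMSO control. Dose and time are not stated for this panel.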

**Q.** For `CC(C)C[C@H](NC(=O)[C@H](CCc1ccccc1)NC(=O)CN1CCOCC1)C(=O)N[C@@H](Cc1ccccc1)C(=O)N[C@@H](CC(C)C)C(=O)[C@@]1(C)CO1` [Carfilzomib], which nucleolar normality score is on record?
**A.** The nucleolar normality score was 0.453 ± 0.025.

**Q.** With `CC(C)c1c2cc(-c3ccnc(NC4CCC(NC5CCOCC5)CC4)n3)ccc2nn1C` (configuration not stated) as the molecule, how does the nucleolar normality score read?
**A.** Its nucleolar normality score is 0.281 ± 0.015.

**Q.** For `COC[C@H](NC(=O)c1cnc(C)s1)C(=O)N[C@@H](COC)C(=O)N[C@@H](Cc1ccccc1)C(=O)[C@@]1(C)CO1` [Oprozomib], which nucleolar normality score is on record?
**A.** The nucleolar normality score was 0.548 ± 0.036.

**Q.** Which nucleolar normality score does the source give for `COc1cccc2c1C(=O)c1c(O)c3c(c(O)c1C2=O)C[C@@](O)(C(=O)CO)C[C@@H]3O[C@H]1C[C@H](N)[C@H](O)[C@H](C)O1` [Doxorubicin] here?
**A.** Its nucleolar normality score is 0.182 ± 0.039.

**Q.** With `Cc1cnc(CNC(=O)c2c(=O)c3ccc(N4CCCN(C)CC4)nc3n3c2sc2ccccc23)cn1` as the molecule, how does the nucleolar normality score read?
**A.** Its nucleolar normality score is 0.487 ± 0.11.

**Q.** `Cc1nc(-c2cn3c(n2)-c2ccc(-c4cnn(C(C)(C)C(N)=O)c4)cc2OCC3)n(C(C)C)n1` [Taselisib] was tested. Which nucleolar normality score did it give?
**A.** Its nucleolar normality score is 0.444 ± 0.044.

**Q.** With `CCc1cnn2c(NCc3ccc[n+]([O-])c3)cc(N3CCCC[C@H]3CCO)nc12` [Dinaciclib] as the molecule, how does the nucleolar normality score read?
**A.** The nucleolar normality score was 0.201 ± 0.018.

**Q.** With `C=CCNC1=C2C[C@@H](C)C[C@H](OC)[C@H](O)[C@@H](C)/C=C(\C)[C@H](OC(N)=O)[C@@H](OC)/C=C\C=C(/C)C(=O)NC(=CC1=O)C2=O` as the molecule, how does the nucleolar normality score read?
**A.** The nucleolar normality score was 0.408 ± 0.035.

**Q.** `CN1CC[C@H](c2c(O)cc(O)c3c(=O)cc(-c4ccccc4Cl)oc23)[C@H](O)C1` [Flavopiridol] was tested. Which nucleolar normality score did it give?
**A.** The nucleolar normality score was 0.181 ± 0.013.

**Q.** `CN(C)CCNC(=O)c1cccn2c(=O)c3cc4ccccc4cc3nc12` was tested. Which nucleolar normality score did it give?
**A.** Its nucleolar normality score is 0.0829 ± 0.03.

**Q.** With `CC(C)n1nc(-c2ccc3oc(N)nc3c2)c2c(N)ncnc21` [Sapanisertib] as the molecule, how does the nucleolar normality score read?
**A.** The nucleolar normality score was 0.4 ± 0.023.

**Q.** `CC(C)c1cc(C(=O)N2Cc3ccc(CN4CCN(C)CC4)cc3C2)c(O)cc1O` [Onalespib] was tested. Which nucleolar normality score did it give?
**A.** Its nucleolar normality score is 0.383 ± 0.023.
